Screening data from PubChem BioAssay.
The list is not random: actives were taken first. Their share in the collection is about 4.6%.
D1 potentiator: potentiators of human D1 dopamine receptor | P21728 | HEK293 TREx D1 cells, calcium flux, dopamine EC20 potentiation | hit rate 0.036% among 360,000 | potentiation, % at 10 µM; in the data active means potentiation above about 30%; further: 0% is about no effect
D1 agonist: activates the human D1 dopamine receptor | P21728 | HEK293 T-REx D1 cells, calcium flux, agonist mode | activation, % at 2 µM | hit rate 1% among 360,000 | AID 504660; further: 0% is about no effect
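Agonism was scored from calcium flux recorded over 180 s (1 read/s) after pintool compound addition, following a 10-cycle baseline. Cells were inducible force-coupled HEK293 TREx D1, plated overnight at 30 C and loaded with no-wash calcium dye.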
TRHR ag: TRH receptor (human) agonism; activation, % at 2 µM; TRHR cells, calcium flux fluo-8, FDSS agonist mode; hit rate 0.18% among 360,000; AID 493084; further: 0% is about no effect
Target sequence (P34981 whole entry, looked up): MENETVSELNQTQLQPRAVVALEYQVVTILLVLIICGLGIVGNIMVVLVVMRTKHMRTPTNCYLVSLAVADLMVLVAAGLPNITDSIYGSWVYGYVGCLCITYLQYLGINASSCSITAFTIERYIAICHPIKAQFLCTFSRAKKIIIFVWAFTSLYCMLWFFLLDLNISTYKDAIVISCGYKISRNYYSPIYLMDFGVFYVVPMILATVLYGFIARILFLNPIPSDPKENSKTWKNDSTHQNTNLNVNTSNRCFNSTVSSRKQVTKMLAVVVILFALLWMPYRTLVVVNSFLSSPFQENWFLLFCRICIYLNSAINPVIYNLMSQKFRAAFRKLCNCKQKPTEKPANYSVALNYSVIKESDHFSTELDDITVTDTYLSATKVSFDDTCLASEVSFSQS
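TRHR-expressing cells loaded with fluo-8 calcium dye; 23 nL library compound pin-transferred, kinetic FDSS fluorescence (Ex 480/Em 530) recorded about 180 s for agonist-induced calcium release, before a 10 nM TRH EC20 addition for potentiator mode.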
Epigenetic reg: epigenetic control regulation, reporter derepression | murine LDR cells, GFP reporter derepression, 30 h | Potency, µM (highest dose often 53.9 µM), for inactives: at the highest dose GFP activation, most hits filed as activators | hit rate 0.2% among 280,000 | AID 1865; active means well fitted activation curve with a large enough effect; further: potency means the concentration at half of the fitted maximal effect; % of control where 0% means no effect; nearly all actives have a fitted effect of over 60% in size
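Readout is the number of GFP-expressing murine LDR cells, counted by cytometry following washing. Cells were treated with compound for 30 h at 37 C; the stably integrated CMV-GFP locus is normally silent.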
D1 antag: antagonists of human D1 dopamine receptor. P21728. HEK293 TREx D1 cells, calcium flux, dopamine EC80; stronger effect = lower value. activity change, negative = inhibition, % at 10 µM. hit rate 3.2% among 360,000. AID 504652; in the data active means activity change below about -30%; further: on the % scale 0 is the no-effect control and ±100 the full control effect
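Allosteric or orthosteric antagonism assessed as attenuation of the calcium response to EC80 dopamine, added 180 s after compound, in induced HEK293 Trex D1 cells loaded with no-wash calcium dye.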
TRHR PAM: allosteric enhancers of human TRH receptor; TRHR cells, fluo-8 calcium fluorescence, EC20 TRH enhancement; P34981; AID 493056; enhancement, % at 2 µM; hit rate 0.66% among 360,000; in the data active means enhancement above about 30%; further: 0% is about no effect
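TRHR-expressing cells loaded with fluo-8 calcium dye were read kinetically (ex 480/em 530) during compound addition, then stimulated with an EC20 of TRH (10 nM final). Enhancement of the Gq-mediated intracellular calcium response was scored.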
* = called active by the depositor; ? = inconclusive; . = no result shown; [ ] = another dose, or the depositor's remark. Unless noted, no stated cut-off is given here; in the data, active means activation above about 30%; inactive means the rest.

SMILES | D1 potentiator | D1 agonist | TRHR ag | Epigenetic reg | D1 antag | TRHR PAM
COc1ccc(S(=O)(=O)N2CCC(O)(c3ccc(Cl)cc3)CC2)cc1 | -7 | 11 | 1 | 1% | -36* | 0
Cc1nn(C(=O)c2ccc(Cl)cc2)c(C)c1Sc1ccc(Cl)cc1 | 0 | 3 | -1 | 0% | 4 | 14
CCCCOc1ccc(C(=O)NNC(=O)C2C3C=CC(C3)C2C(=O)O)cc1 (centres undefined) | -6 | 2 | -1 | . | -82* | -3
COc1ccc(NC(=O)/C(C#N)=C\c2ccc(Br)o2)cc1 | -1 | 3 | 0 | 1% | 22 | 4
CCCCOc1ccc(C(=O)NCCc2csc3nc(-c4ccccc4F)nn23)cc1 | 3 | 4 | 0 | 4% | 15 | 11
CCOc1ccc(N(C(=O)c2ccc(Cl)cc2)S(=O)(=O)c2ccc3c(c2)n(C)c(=O)n3C)cc1 | 0 | 1 | 0 | -3% | 11 | 4
CCC(=O)Nc1cccc(NC(=S)NC(=O)Cc2ccccc2)c1 | -3 | 3 | 0 | -1% | 12 | 18
CCc1ccc(-c2cc(C)no2)cc1S(=O)(=O)NCCc1ccc(OC)c(OC)c1 | 0 | 6 | 0 | . | -36* | 12
N#C/C(=C\c1ccc(N2CCCCC2)o1)C(=O)Nc1cccc(Br)c1 | -12 | 428* | 108* | ? | -12 | -8
COc1cc(C(=O)N(CCc2ccccc2)C2=CC3CCC(C2)N3C)cc(OC)c1OC (centres undefined) | -2 | 2 | 0 | -1% | -18 | -2
FC(F)(F)c1cnc(Oc2cccc3ccccc23)c(Cl)c1 | -1 | 0 | 0 | -2% | 2 | 6
COc1ccccc1OCC(=O)Nc1ccc(S(=O)(=O)N(C)c2ccccc2)cc1 | -1 | 12 | 0 | . | -41* | -5
Cc1ccccc1NC(=O)CSc1nc2c(oc3ccccc32)c(=O)n1Cc1ccco1 | -4 | 1 | 1 | ? | -3 | 1
COc1ccccc1-[n+]1c(C)cc(/C=C2\Sc3ccccc3N2C)cc1C | -1 | 42* | 61* | 7.9µM* | 21 | 90*
CCS(=O)(=O)c1nc(NC(C)=O)n[nH]1 | -4 | 5 | 0 | 1% | -46* | 4
O=C(NNC(=O)C1CC2CCC1C2)c1sc2ccccc2c1Cl (centres undefined) | -5 | 3 | -1 | 0% | -34* | -6
CCOc1ccc2[nH]c(=O)c(CN(Cc3ccc(F)cc3)C(=O)N3CCCC3)cc2c1 | -6 | 2 | 0 | -1% | 0 | 8
CCCn1c2ccccc2c2cnn(CC(=O)N(CCCOC)Cc3ccco3)c(=O)c21 | 6 | -1 | -1 | -1% | 5 | 6
O=C1C(=Cc2cccn2-c2ccccc2)C(=O)c2ccccc21 | 0 | 9 | 1 | 11µM* | 14 | 5
CCc1ccccc1NC(=O)CN(C)S(=O)(=O)c1cccc2nsnc12 | 7 | -2 | -1 | 4% | -19 | -2
CCCc1nc2ccccc2n1CC(O)COc1ccc(NC(C)=O)cc1 (centres undefined) | -4 | 3 | 0 | 2% | -34* | 7
CCOc1ccc(C(=O)Nc2c(C(=O)c3ccccc3)oc3ccccc23)cc1 | 4 | 143* | 32* | -1% | 7 | 6
C/C(=N\NC(=O)c1ccccc1F)c1ccc2c(c1)Nc1ccccc1S2 | 3 | 6 | 1 | 11µM* | -3 | 8
CCN(CC)CCNC(=O)c1ccccn1 | 0 | 1 | 1 | 2% | -32* | -2
Cc1cccc(N2CCN(S(=O)(=O)c3ccc4[nH]c(=O)ccc4c3)CC2)c1C | -7 | 13 | 0 | . | -35* | -1
SMILES | D1 potentiator | D1 agonist | TRHR ag | Epigenetic reg | D1 antag | TRHR PAM
CCCCOc1ccc(C(=O)Nc2cc(C)c(OCC(=O)N3CCOCC3)c(C)c2)cc1 | -28 | 5 | 0 | -1% | -40* | 2
CCOC(=O)c1c(C)[nH]c(C(=O)CN(C)CC(=O)Nc2ccccc2Cl)c1C | -11 | 5 | 0 | . | -41* | -4
Cc1cc2nc(-c3ccc(Br)cc3)cc(C(F)(F)F)n2n1 | -1 | 0 | -1 | 1% | -2 | -14
CCOC(=O)c1nnn(C(CC)C(=O)Nc2c(C)cccc2C)c1C(=O)OCC (centres undefined) | 0 | 2 | 0 | 0% | -6 | -3
C/C(=N\NC(=O)c1cccc(N/N=C(\C)c2ccc([N+](=O)[O-])cc2)c1)c1ccc([N+](=O)[O-])cc1 | -14 | 0 | 0 | 0% | -38* | 1
CCCn1cc(S(=O)(=O)c2cccc(Cl)c2)c(=O)c2cc(F)c(N3CCCC3)cc21 | 6 | 1 | 0 | -1% | -24 | 6
Cc1cc(Br)ccc1SCC(=O)OCC(=O)N1CCN(C(=O)c2ccco2)CC1 | -4 | 34* | 0 | 6% | -1 | -2
CCc1ccc(NC(=O)Cn2c(=O)n(CCC(=O)N3CCc4ccccc4C3)c(=O)c3ccccc32)cc1 | -1 | -1 | 1 | -2% | -31* | 5
CCOc1ccccc1CNS(=O)(=O)c1cc2c(cc1C)NC(=O)CO2 | -3 | 3 | -1 | -1% | 0 | 0
COc1ccccc1C1CCN(Cc2ccccc2)CC1 | -22 | -1 | 0 | . | -46* | -2
Cc1ccc(NC(=O)C2CCN(S(=O)(=O)c3ccc(F)cc3)CC2)cc1 | -1 | -1 | -1 | 1% | -11 | 1
CC(CC(=O)Nc1cccc(S(=O)(=O)N2CCCCC2)c1)c1ccccc1 (centres undefined) | -1 | 10 | 1 | . | -5 | -9
Cc1cccc(OCc2ccc(-c3nc(C#N)c(NCCN(C)C)o3)o2)c1 | 3 | 102* | -3 | -3% | -18 | -7
CC(C)(C)NC(=O)NC(=O)CSc1ccc(S(=O)(=O)N2CCCCC2)cn1 | 5 | 8 | 1 | . | -39* | 1
O=C(Cc1cccc2ccccc12)Nc1ccccc1C(=O)O | 4 | 0 | 0 | -4% | -1 | 9
CCOC(=O)c1ccccc1NC(=O)CSc1nc2cn(CC)nc2c(=O)n1Cc1ccc(Cl)cc1 | 2 | 1 | 3 | -2% | -1 | 5
Cc1ccc(-c2csc3nc[nH]c(=S)c23)cc1 | -1 | 2 | -1 | -1% | -8 | 0
Cc1ccccc1Cn1ccc(NC(=O)CCSc2nc(-c3ccco3)cc(C(F)(F)F)n2)n1 | -2 | 8 | 0 | 0% | 31 | -4
CCOC(=O)N1CCc2c(sc(NCc3ccc(N(C)C)cc3)c2C(=O)Nc2ccccc2OCC)C1 | 1 | 0 | -1 | 1% | 2 | 6
COc1cc2[nH]c(Cl)c([N+](=O)[O-])c2cc1OC | -8 | 1 | 1 | 1% | -31* | 13
CC(C)(C)C(=O)NC1CC2CCCC(C1)N2C(=O)Nc1ccccc1Cl (centres undefined) | 3 | 3 | 0 | . | -7 | 9
